From PubChem
The list is not random: actives were taken first. Their share in the collection is about 18%.
Six1-Eya2 blk = blocks human Six1 binding to Eya2 | Q15475+O00167 | AlphaScreen GST-Six1/His-Eya2 binding, biochemical; hits give low values | activity change, % (concentration not given with the values) | 360,000 tested, 0.56% active | AID 651725; in the data active = activity change below about -65%; inconclusive = mostly about -30% to -63%
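Compounds are tested against tagged Six1 and Eya2 proteins bridged by glutathione donor and nickel acceptor beads; after a one-hour incubation at 37 °C without light, AlphaScreen emission is recorded.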
TDP1 cell CPT = DT40-hTDP1 cell growth loss with CPT; Potency, µM (top dose mostly 46.2 µM), hits mostly inhibitors; 420,000 tested, 12% active; chicken DT40 Tdp1-/-;hTDP1 cells + 20 nM CPT, ATP luminescence, 48 h; note: nearly all actives have a fitted effect of over 55% in size
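Cell growth measured by CellTiter-Glo luminescence after a minimum 48 h, 37 C compound exposure with 20 nM CPT in Tdp1-knockout DT40 cells stably expressing hTDP1, seeded 400/well; qHTS titration format.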
TDP1 cell noCPT = qHTS for Inhibitors of human tyrosyl-DNA phosphodiesterase 1 (TDP1): qHTS in cells in absence of CPT | DT40 Tdp1-/- hTDP1 cells, no CPT, ATP luminescence, 48 h | Potency, µM (doses to about 46.2 µM), most hits filed as inhibitors | 420,000 tested, 15% active | AID 686978, 2013; note: nearly all actives have a fitted effect of over 55% in size
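Readout: luminescence from CellTiter-Glo after 30 min in the dark at RT. Cells: DT40 Tdp1-/- with stable hTDP1, 400/well. Exposure: compounds alone, ≥48 hr, 37 °C.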
CtBP-E1A blk = blocks the CtBP interaction with E1A; AlphaScreen GST-E1A/His-CtBP binding, 1536-well; hits give low values; activity change, % (concentration not given with the values); 340,000 tested, 0.49% active; in the data active = activity change below about -65%; inconclusive = mostly about -30% to -63%
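In 5 uL wells, 23 nL compound meets equimolar GST-E1A and His-CtBP (5X stock 125 nM each) for 2 h, 37 °C. Beads (5X, 50 ug/mL) then 1 h, 37 °C, dark.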
TDP1 inh = inhibitors of human tyrosyl-DNA phosphodiesterase TDP1 | recombinant TDP1, AlphaScreen DNA substrate cleavage | Potency, µM (top dose mostly 130 µM), usual class: inhibitors | 350,000 tested, 0.28% active | AID 485290; note: nearly all actives have a fitted effect of over 40% in size
Target sequence (Q9NUW8 whole entry, looked up): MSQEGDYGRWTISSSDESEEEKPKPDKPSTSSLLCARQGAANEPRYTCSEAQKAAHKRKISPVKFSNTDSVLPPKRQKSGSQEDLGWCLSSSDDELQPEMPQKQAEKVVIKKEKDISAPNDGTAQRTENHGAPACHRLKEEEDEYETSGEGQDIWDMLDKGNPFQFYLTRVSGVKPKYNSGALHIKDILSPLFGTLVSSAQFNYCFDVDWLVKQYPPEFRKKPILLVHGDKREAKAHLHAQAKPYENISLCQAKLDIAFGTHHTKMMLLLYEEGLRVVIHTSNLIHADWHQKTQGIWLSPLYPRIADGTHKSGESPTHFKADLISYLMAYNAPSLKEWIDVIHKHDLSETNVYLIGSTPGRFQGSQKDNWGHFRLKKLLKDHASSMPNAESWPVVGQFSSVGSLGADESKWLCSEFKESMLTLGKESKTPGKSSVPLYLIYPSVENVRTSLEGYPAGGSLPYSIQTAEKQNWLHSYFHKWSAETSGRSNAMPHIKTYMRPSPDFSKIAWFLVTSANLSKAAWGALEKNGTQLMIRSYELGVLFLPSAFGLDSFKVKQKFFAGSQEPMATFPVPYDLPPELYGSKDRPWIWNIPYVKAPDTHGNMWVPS
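E. coli-derived human Tdp1, 1 nM final. Cpd preinc 15 min RT; substrate 15 nM final, 5 min RT; AS bead mix 10 ug/ml final, 10 min RT. Signal loss = tyrosine-FITC cleavage. No-enzyme wells = max signal.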
IL-1B inflam inh = inflammasome signaling inhibition, IL-1 beta readout. 360,000 tested, 4.7% active. THP-1 LPS/ATP IL-1B secretion, AlphaLISA, 16 h; hits give low values. activity change, % at 57.5 µM; in the data active = activity change below about -50%; inconclusive = mostly about -30% to -49%
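THP-1 cells pretreated 1 hr with compounds (up to 57.5 uM final), then stimulated with LPS (250 ng/mL final) plus ATP (1.25 mM final); secreted IL-1B measured by AlphaLISA after 16 hr, decreased signal indicating inhibition.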
A number is an active result; [ ] = remark or other dose. Unless noted, calls come from the whole dose curve; as a rule, active = well fitted curve in the direction sought with a large enough effect; inconclusive = small, poorly fitted or top-dose-only effect, or another doubt; inactive = no such curve, though single readings can be large; an effect the other way counts as inactive or inconclusive.

How did O=c1[nH][nH]c(-c2ccccc2O)c1C(C[N+](=O)[O-])c1ccccc1 (stereo not given) do in these assays?
Six1-Eya2 blk: inactive; TDP1 cell CPT: 4.6µM; TDP1 cell noCPT: 5.2µM; CtBP-E1A blk: inactive; TDP1 inh: inactive; IL-1B inflam inh: inactive

How did O=[N+]([O-])c1ccc(N2CCN(Cc3ccccc3)CC2)c2c1no[n+]2[O-] do in these assays?
Six1-Eya2 blk: inactive; TDP1 cell CPT: 0.16µM; TDP1 cell noCPT: 0.26µM; CtBP-E1A blk: inactive; IL-1B inflam inh: -87

Results for CC(/C=N/NC(=O)c1nnn(-c2nonc2N)c1CN(C)C)=C\c1ccco1 ?
Six1-Eya2 blk: inactive; TDP1 cell CPT: inactive; TDP1 cell noCPT: inactive; CtBP-E1A blk: inactive; TDP1 inh: inactive; IL-1B inflam inh: inactive

Results for O=C(COC(=O)c1ccc(OC(F)F)cc1)Nc1cccc(S(=O)(=O)NC2=NCCC2)c1 ?
Six1-Eya2 blk: inactive; TDP1 cell CPT: inactive; TDP1 cell noCPT: inactive; CtBP-E1A blk: inactive; TDP1 inh: inactive; IL-1B inflam inh: inactive

Results for CC(=O)CCc1oc2ccc([N+](=O)[O-])cc2c1-c1ccc(C)o1 ?
Six1-Eya2 blk: inactive; TDP1 cell CPT: inactive; TDP1 cell noCPT: inactive; CtBP-E1A blk: inactive; TDP1 inh: inactive; IL-1B inflam inh: inactive

What do the screens show for `CCCCCCNc1nc(NCc2ccco2)nc(OCC)n1`?
Six1-Eya2 blk: inactive; TDP1 cell CPT: 21µM; TDP1 cell noCPT: 18µM; CtBP-E1A blk: inactive; TDP1 inh: inactive; IL-1B inflam inh: inactive

What do the screens show for `Cc1ccc(Cl)cc1Nc1nc(-c2sc(NC(=O)c3ccco3)nc2C)cs1`?
Six1-Eya2 blk: inactive; TDP1 cell CPT: inconclusive; TDP1 cell noCPT: inconclusive; CtBP-E1A blk: inactive; TDP1 inh: inactive; IL-1B inflam inh: inactive

What do the screens show for `O=C(CN1CCC(NC(=O)Cc2ccccc2)CC1)Nc1cccc2ccccc12`?
Six1-Eya2 blk: inactive; TDP1 cell CPT: inconclusive; TDP1 cell noCPT: inactive; CtBP-E1A blk: inactive; TDP1 inh: inactive; IL-1B inflam inh: inactive

What do the screens show for `COc1cc(CNC(C)c2ccccc2)cc(Cl)c1OCC(=O)Nc1ccccc1` (stereo not given)?
Six1-Eya2 blk: inactive; TDP1 cell CPT: 9.2µM; TDP1 cell noCPT: 26µM; TDP1 inh: inactive; IL-1B inflam inh: inactive

What do the screens show for `NC(=O)NC(=O)CSc1nc2sc(-c3ccccc3)cc2c(=O)n1-c1ccccc1`?
Six1-Eya2 blk: inactive; TDP1 cell CPT: inactive; TDP1 cell noCPT: inconclusive; CtBP-E1A blk: inactive; TDP1 inh: inactive; IL-1B inflam inh: inconclusive

How did COc1ccc(S(=O)(=O)Nc2cc(SCC(=O)O)c(O)c3ccccc23)cc1 do in these assays?
Six1-Eya2 blk: inconclusive; TDP1 cell CPT: 3.26µM; TDP1 cell noCPT: 5.17µM; IL-1B inflam inh: -58.7

Results for CCn1c(=O)c2cc(C(=O)Nc3ccccc3OC)sc2c2ccccc21 ?
Six1-Eya2 blk: inactive; TDP1 cell CPT: 14.6µM; TDP1 cell noCPT: 20.6µM; IL-1B inflam inh: inactive

What do the screens show for `COc1ccc(NC(=O)CSc2cn(CCNC(=O)c3c(F)cccc3F)c3ccccc23)cc1`?
TDP1 cell CPT: inconclusive; TDP1 cell noCPT: inconclusive; TDP1 inh: inactive

How did C/C=C/C=C(/NC(=O)c1ccccc1)C(=O)Nc1ccccc1 do in these assays?
Six1-Eya2 blk: inactive; TDP1 cell CPT: inactive; TDP1 cell noCPT: inactive; CtBP-E1A blk: inactive; TDP1 inh: inactive; IL-1B inflam inh: inactive

How did CCOc1ccc2[nH]c3c(NCCO)ncnc3c2c1 do in these assays?
Six1-Eya2 blk: inactive; TDP1 cell CPT: inactive; TDP1 cell noCPT: inactive; CtBP-E1A blk: inactive; IL-1B inflam inh: inactive

How did CCOC(=O)Oc1ccc2oc(C)c(C(=O)OCCOC)c2c1 do in these assays?
Six1-Eya2 blk: inactive; TDP1 cell CPT: inactive; TDP1 cell noCPT: inactive; CtBP-E1A blk: inactive; TDP1 inh: inactive; IL-1B inflam inh: inactive

What do the screens show for `Cc1cc(OC(C)C(=O)N2CCN(c3ccc(F)cc3)CC2)c2c(C)c(C)c(=O)oc2c1` (stereo not given)?
Six1-Eya2 blk: inactive; TDP1 cell CPT: inconclusive; TDP1 cell noCPT: inconclusive; CtBP-E1A blk: inactive; TDP1 inh: inactive; IL-1B inflam inh: inactive
